Source: PubChem BioAssay (NCI)
“And” between values parts separate entries of the source, which are not always exact repeats. Equal entries are not always repeated. This is part of a sample that, as a whole, favours compounds with a hit. Of some 79,000 tested, about 15% had one in any assay. The source holds several records for some structures; these can differ, active in one and inactive in another. The source made the active and inactive calls. Cut-off read from the data, not from the text of the source: active = growth inhibition above about 70%; inactive = the rest.

Key:
[1] = NCI Yeast Anticancer Drug Screen. Data for the rad50 strain (AID 155);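 note: 0% = growth of vehicle-only cultures of the same strain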; conditions: S. cerevisiae rad50 strain growth inhibition; at 50.0 µM; stronger effect = higher value
Outline: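 Genetically altered yeast (DNA repair pathway); compound treatment; growth inhibition vs vehicle ctrl.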

[2] = NCI Yeast Anticancer Drug Screen. Data for the mec2-1 strain (AID 157); conditions: S. cerevisiae mec2-1 strain, at 50.0 µM, stronger effect = higher value
Outline: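 Vehicle-treated cultures served as reference for growth inhibition of compound-exposed mec2-1 yeast.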

[3] = NCI Yeast Anticancer Drug Screen. Data for the sgs1 mgt1 strain (AID 161);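 note: 0% = growth of cultures given vehicle only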; conditions: S. cerevisiae sgs1 mgt1 strain, at 50.0 µM, stronger effect = higher value
Outline: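 Genetically altered yeast, compound exposure, growth inhibition relative to vehicle.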

[4] = NCI Yeast Anticancer Drug Screen. Data for the cln2 rad14 strain (AID 165);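 note: 0% = growth equal to vehicle treated cultures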; conditions: S. cerevisiae cln2 rad14 strain, at 50.0 µM, stronger effect = higher value
Outline: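 Each compound was tested on cln2 rad14 yeast. Inhibition of growth was calculated against vehicle-exposed controls.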

[5] = NCI Yeast Anticancer Drug Screen. Data for the bub3 strain (AID 167); conditions: S. cerevisiae bub3 mutant strain, at 50.0 µM, stronger effect = higher value
Outline: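 Yeast carrying a defined mutation is treated with each compound, and growth is compared with that of vehicle-exposed cells to give inhibition.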

[6] = NCI Yeast Anticancer Drug Screen. Data for the mlh1 rad18 strain (AID 175); conditions: S. cerevisiae mlh1 rad18 strain growth inhibition; at 50.0 µM; stronger effect = higher value
Outline: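 Vehicle-treated cultures served as the reference for growth inhibition in a yeast strain carrying DNA damage repair alterations exposed to each compound.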

Measured: growth inhibition

CC1(C)N=C(N)N=C(N)N1c1ccc(CCCCc2ccccc2S(=O)(=O)F)c(Cl)c1
active: [1] 99.5% | [2] 99.7% | [3] 99.7% | [4] 99.4% | [5] 99.5% | [6] 99.7%

ClC1=C(Cl)C2(Cl)C3C(C4(Cl)C(Cl)=C(Cl)C3(Cl)C4(Cl)Cl)C2(Cl)C1(Cl)Cl (stereo unspecified)
inactive: [1] -1.7% | [2] -6.05% | [3] 9% | [4] -71% | [5] -2.4% | [6] -11.8%

CC(=O)OC1[C@H](n2ccnc2)C[C@H]2[C@@H]3CC=C4CC(N5CCCC5)CC[C@]4(C)[C@H]3CC[C@]12C (stereo partly specified)
inactive: [1] 2.1% | [2] -9.1% | [3] -29.9% | [4] 7.05% | [5] -48.8% | [6] -55.4%

O=[N+]([O-])c1cc(C2CCCCC2)c(O)c([N+](=O)[O-])c1
21.2% (inactive) and 81.8% (active): [5]
26.4% (inactive) and 86.3% (active): [6]
26% (inactive) and 79.5% (active): [2]
inactive: [1] 47.3% and 47.2% | [4] -8.75% and 59.2%
18% (inactive) and 80.8% (active): [3]

O=C1NC(=O)C(Br)C(=O)N1 (tested in a mixture with another compound)
inactive: [1] -8.5% | [2] 8.95% | [3] 0.5% | [4] -19.6% | [5] -1.95% | [6] -0.3%

CC12CCC3C(CC=C4CC(=O)CCC43CCO)C1CCC2Oc1ccccc1 (stereo unspecified)
inactive: [1] 5.3% | [2] -11.9% | [3] -2.45% | [4] 16.4% | [5] 23.7% | [6] 13.3%

O=P(CCl)(Oc1ccc(Cl)cc1)Oc1ccc(Cl)cc1
inactive: [1] 20.6% | [2] 16.1% | [3] 6% | [4] -19.4% | [5] 7.5% | [6] -10.2%

NC(=O)C(F)(F)Cl
inactive: [1] 12.8% | [2] 7.1% | [3] -20.4% | [4] 12.3% | [5] -28.8% | [6] -19.2%

CCC[CH2][Sn]([CH2]CCC)([CH2]CCC)[CH2]CC(=O)OC
active: [1] 99.5% | [2] 99.4% | [3] 99.5% | [4] 99.3% | [5] 99% | [6] 99.5%

O=S1(=O)N2CN3CCN(C2)CN1C3
inactive: [1] 36.5% | [2] 40.4% | [3] 31.4% | [4] -25.3% | [5] 12.1% | [6] 34%

CC1OP(=S)(N2C(=O)c3ccccc3C2=O)OC2CCCCC12 (stereo unspecified)
inactive: [1] 11.8% | [2] 15.6% | [3] 4.4% | [4] -26.4% | [5] 10.2% | [6] -5.9%

C1CC[N-]CC1.C1CC[N-]CC1.C1CC[N-]CC1.C1CC[N-]CC1.[Cl][Rh][Cl]
inactive: [1] -12.5% | [2] 28.6% | [3] 8.5% | [4] -13.9% | [5] -58% | [6] -18.4%

C1CC[N-]CC1.CC(=N\O)/C(C)=N/O.CC(=N\O)/C(C)=N/O.C[C-]=O.[Co+2]
inactive: [1] -3.6% | [2] 18.4% | [3] 10.3% | [4] 23.6% | [5] 19% | [6] 14.4%

O=C(O)C(O)C(O)C(O)C(O)C(O)C(O)CO (stereo unspecified)
inactive: [1] -18.1% | [2] -6.95% | [3] -33.4% | [4] -73.5% | [5] 3% | [6] 2.95%

O=C=Nc1ccccc1Cl
inactive: [1] 12.5% | [2] 3.1% | [3] -1.15% | [4] 5.45% | [5] 4.2% | [6] 5.15%

COCCOC(=O)CCl
inactive: [1] -4.35% | [2] 0.4% | [3] 10.9% | [4] 0.45% | [5] -0.7% | [6] 25.5%

CN(C)c1ccccc1CN1CCCN(Cc2ccccc2N(C)C)C1c1ccc(N(CCCl)CCCl)cc1
active: [1] 92.4% | [3] 93.5% | [6] 90.8%
inactive: [2] 40.4% | [4] 57.4% | [5] 15.1%

COc1ccc(P2(=S)OC(C)(C)C(C)(C)O2)cc1
inactive: [1] -24.7% | [2] -16.2% | [3] -23.7% | [4] -51.6% | [5] -11.4% | [6] -43%

O=C(NC(Cc1ccccc1)C(=O)N(CCCl)CCCl)c1ccccc1 (stereo unspecified)
inactive: [1] -5.15% | [2] -17.5% | [3] 16.7% | [4] 4.1% | [5] -13.7% | [6] 23.4%

CC1C(=O)OC2CC[N+]3([O-])CC=C(COC(=O)C(C)(O)C1(C)O)C23 (stereo unspecified)
inactive: [1] -0.6% | [2] -37.2% | [3] -14.7% | [4] -5.25% | [5] -9.25% | [6] -84.4%

O=NN(O)c1ccccc1.O=NN(O)c1ccccc1.[Mn+2]
inactive: [1] 4.85% | [2] 0.15% | [3] 13.1% | [4] -46.5% | [5] -4.3% | [6] 3.85%

N/C(=N\N=C\c1ccccc1O)N[N+](=O)[O-]
inactive: [1] -17.5% | [2] -22.9% | [3] -14.8% | [4] -108% | [5] -19.2% | [6] -5.85%

Cc1ccc(CCl)c(O)c1
inactive: [1] -25.7% | [2] -14.6% | [3] -6% | [4] -12.5% | [5] 7.1% | [6] -0.8%

CC(Cl)[N+](=O)[O-] (stereo unspecified)
inactive: [1] 15.4% | [2] -10.2% | [3] 2.55% | [4] 16.9% | [5] 9% | [6] 1.9%

c1ccc(CCN2CCOCC2)nc1
inactive: [1] 17.3% | [2] 1.6% | [3] -8.95% | [4] 52% | [5] 4.55% | [6] 3.85%

C=CCc1cc(C=C(C#N)C#N)cc(OC)c1O
inactive: [1] -0.15% | [2] -2.85% | [3] 10.7% | [4] 23.1% | [5] 9.05% | [6] 11.7%

CCN(CC)CCn1ncc2c(N)ncnc21
inactive: [1] -0.25% | [2] -9% | [3] -26.4% | [4] -19.6% | [5] -22.8% | [6] -1.15%

CN1CCN(c2nc(N)c(Br)c(Cl)n2)CC1
inactive: [1] -2.85% | [2] 3.65% | [3] -14.8% | [4] -1.85% | [5] 2.95% | [6] -10.2%

CNCCc1c[nH]c2ccc(O)cc12
inactive: [1] -2.15% | [2] -8.6% | [3] -1.35% | [4] -39.5% | [5] 18.9% | [6] -10.7%

Nc1ccc(C(=O)O)c(C(=O)O)c1
inactive: [1] -10.5% | [2] -6.8% | [3] 1.35% | [4] -32% | [5] -13.9% | [6] -7.05%

CCC1CC[N-]CC1.CCC1CC[N-]CC1.[Cl][Pt+2][Cl]
inactive: [1] -0.95% | [2] 14.8% | [4] -42.5% | [5] 18.1% | [6] 48.8%
active: [3] 73%

CCC1CN2CCc3cc(OC)c(OC)cc3C2CC1CC1c2cc(OC)c(OC)cc2CCN1C(=O)C(N)Cc1ccccc1 (stereo unspecified)
inactive: [1] -8.25% | [2] -0.5% | [3] -2.3% | [4] -3.05% | [5] -5.05% | [6] 8.5%

CC1=C(C#N)C2(CCN(C)CC2)C(C#N)=C(C)N1
inactive: [1] 13.3% | [2] 8.75% | [3] 3.05% | [4] -27.9% | [5] -3% | [6] -4.4%

CCOP(=O)(OCC)C(N)Cc1ccc(OC)c(OC)c1 (stereo unspecified)
inactive: [1] -3.85% | [2] -4% | [3] 2.35% | [4] 19.9% | [5] 13% | [6] -16.6%

CC12CCC(OC3OC(CO)C(OC4OC(CO)C(O)C(O)C4O)C(O)C3O)CC1CCC1C2CCC2(C)C(C3=CC(=O)OC3)CCC12O (stereo unspecified)
inactive: [1] 15.8% | [2] -3.95% | [3] -14.2% | [4] -7.95% | [5] 13.6% | [6] 6.85%

CCC/C=C/C=C/C(=O)OC1/C(=C/C(=O)OC)CC2CC(C(C)O)OC(=O)CC(O)CC3CC(OC(C)=O)C(C)(C)C(O)(CC4C/C(=C/C(=O)OC)CC(/C=C/C(C)(C)C1(O)O2)O4)O3 (stereo unspecified)
inactive: [1] 15.7% | [2] -5.2% | [3] -7.85% | [4] 21.3% | [5] 6.15% | [6] 23.1%

CN(C)C(=O)Oc1c(-c2ccccc2)c(=O)n2c3ccccc3n3c(=O)n(C)c(=O)c1c23
inactive: [1] 21.8% | [2] 23.4% | [3] -0.9% | [4] 17.1% | [5] 11.7% | [6] 19.8%

CC1(C)CC(OP(=O)(Cl)OC2CC(C)(C)N(O)C(C)(C)C2)CC(C)(C)N1O
inactive: [1] 1.8% | [2] -0.75% | [3] 7.85% | [4] -7.35% | [5] 1.1% | [6] -7.65%

Cc1ccc(CCl)c(C)c1
inactive: [1] -21.1% | [2] 8.4% | [3] -6.95% | [4] -39% | [5] 5.45% | [6] -19%

Cc1ccc2n[se]nc2c1
inactive: [1] 11.6% | [2] -15.4% | [3] -16.8% | [4] -0.3% | [5] -15.1% | [6] -8.15%

CC(C)(C)NC(=O)CCl
inactive: [1] -9.6% | [2] -1.35% | [3] -6.1% | [4] -10.2% | [5] 7.45% | [6] -7.85%
